HEK cytotox: kills HEK 293 cells | HEK 293 viability, ATP luminescence (CellTiter-Glo), 48-72 h | Potency, µM (titrated, usually from 115 µM), usual class: inhibitors | 94,000 compounds, 6.6% hits; also: nearly all actives have a fitted effect of over 60% in size
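Read-out: CellTiter-Glo ATP luminescence. Cells: HEK 293, 250 cells/well. Exposure: 48 or 72 hr, 37 degree Celsius.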
Luciferase inh: inhibitors of firefly (Photinus pyralis) luciferase; P08659; purified P. pyralis luciferase, luminescence, biochemical; Potency, µM (highest dose often 115 µM), hits mostly inhibitors; 76,000 compounds, 2.5% hits; AID 1347043; also: nearly all actives have a fitted effect of over 65% in size
Target sequence (P08659 whole entry, looked up): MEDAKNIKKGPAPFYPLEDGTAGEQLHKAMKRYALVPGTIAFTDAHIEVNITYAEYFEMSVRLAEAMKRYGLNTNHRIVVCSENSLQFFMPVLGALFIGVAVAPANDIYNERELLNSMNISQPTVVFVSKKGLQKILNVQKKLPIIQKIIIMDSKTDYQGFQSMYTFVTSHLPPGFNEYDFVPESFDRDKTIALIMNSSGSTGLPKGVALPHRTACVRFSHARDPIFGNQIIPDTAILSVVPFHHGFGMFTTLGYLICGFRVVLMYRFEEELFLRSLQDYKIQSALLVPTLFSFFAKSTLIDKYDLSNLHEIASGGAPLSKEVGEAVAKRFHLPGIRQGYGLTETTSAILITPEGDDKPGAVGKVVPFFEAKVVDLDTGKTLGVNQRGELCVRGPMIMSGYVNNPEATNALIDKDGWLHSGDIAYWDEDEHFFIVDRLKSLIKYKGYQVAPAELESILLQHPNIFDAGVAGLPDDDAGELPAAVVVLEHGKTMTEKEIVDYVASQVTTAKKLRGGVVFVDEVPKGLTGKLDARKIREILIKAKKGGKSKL
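Biochemical qHTS: compound (6-point titration) added to 10uM D-luciferin plus 10uM ATP in Tris acetate pH 7.5 buffer with Mg, Tween-20 and BSA, then purified enzyme at 10nM; light output imaged.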
hNpr1 antagonist: blocks ANP-stimulated signaling of human Npr1 receptor. AID 1347048. Potency, µM (highest dose often 46.3 µM), actives largely listed as inhibitors. HEK293 hNpr1 GloSensor cGMP, ANP-stimulated luminescence. 76,000 compounds, 1.6% hits. P16066; calls by dose curve; also: nearly all actives have a fitted effect of over 60% in size
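HEK293 cells stably expressing human Npr1 and cGMP GloSensor pGS-40F, loaded 2 h with 2% GloSensor reagent, given compound 30 min at room temperature. Luminescence read before and 20 min after 0.1 nM hNppA.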
3T3 cytotox: kills NIH 3T3 cells; NIH 3T3 viability, CellTiter-Glo ATP luminescence, 48-72 h; Potency, µM (titrated, usually from 96.7 µM), actives largely listed as inhibitors; 94,000 compounds, 4.3% hits; also: nearly all actives have a fitted effect of over 55% in size
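Cytotoxicity was measured by CellTiter-Glo ATP luminescence after 48 or 72 h compound exposure at 37 °C. Mouse NIH 3T3 fibroblasts were seeded at 400 cells/well and dosed by 23 nL pin transfer.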
A number is an active result; i = inactive; ? = inconclusive; nt = no result shown; ! = not active in a repeat. A selection: hits, their analogues and other compounds. The true share with any hit is near 11%. Unless noted, calls follow the shape of the dose curve; as a rule, active = well fitted curve in the direction sought with a large enough effect; inconclusive = small, poorly fitted or top-dose-only effect, or another doubt; inactive = no such curve, though single readings can be large; an effect the other way counts as inactive or inconclusive.

SMILES	HEK cytotox	Luciferase inh	hNpr1 antagonist	3T3 cytotox
Cn1cnc(S(=O)(=O)N2CCCCC2c2noc(COCC3CC3)n2)c1 (stereo not drawn)	i	i	i	i
COc1ccccc1CN1CCN(C(=O)c2ccc3c(c2)C(O)CCCCCN3C)CC1 (stereo not drawn)	50µM	i	i	?
CC(=O)Nc1ccc(S(=O)(=O)NC[C@@H]2C=C(C)[C@H](CC(=O)N3CCCC3)C[C@H]2C(C)C)cc1	i	i	i	?
Cc1cccc(-c2cccc(CN3CCC(NC(=O)c4cccc(Cl)c4)CC3)c2)c1	28.2µM	nt	nt	20µM
COc1ccccc1CN[C@H]1CC(C)(C)[C@@H]2C[C@@](C)(O)CC[C@]12CCC(=O)NCCc1c[nH]c2ccccc12	28µM	i	i	28µM
COc1ccc(Nc2ccnc(N3CCC(N[S+](=O)([O-])c4cccs4)CC3)n2)cc1	25.1µM	nt	nt	35.5µM
CC(=O)NCC(=O)N1Cc2ccccc2CC2(CCN(CC3CCNCC3)CC2)C1	i	nt	nt	i
O=C(NCc1cccc(C(F)(F)F)c1)c1cn2cc(-c3cccc(C(F)(F)F)c3)sc2n1	i	nt	nt	i
Cc1cnc(C(=O)N2CC[C@H](n3c(=O)n(C)c4cccnc43)C2)cn1	i	nt	nt	i
Cc1ccc(C2Cn3nnc(C(=O)N4CCC(C(=O)NCc5cccc(Cl)c5)CC4)c3CO2)cc1 (stereo not drawn)	i	22µM	i	i
O=C1N(CCc2ccccc2)c2ccccc2C12CCN(CC1CC1)C2 (stereo not drawn)	40µM!	i	i	?
COc1cccc(CNC(=O)Nc2cccc(-c3ccc(N4CCCCC4)nn3)c2)c1	32µM	0.25µM	10µM	?
Cc1noc(C)c1-c1cc2c(cc(-c3ccccc3)n2C)c(N(C)C)n1	?	i	i	?
CCNc1nc2c(s1)C(c1cccnc1)CC(=O)N2 (stereo not drawn)	i	i	i	i
COc1ccccc1N1CCN(C(=O)C[C@@H]2C[C@@H](C(C)C)[C@H](CC#N)C=C2C)CC1	35.5µM	i	i	?
Cc1cccc(CNC(=O)c2noc(-c3ccc4c(c3)OCO4)n2)c1	?	?	i	?
Cn1cnc(S(=O)(=O)N2CCCCC2c2nc(-c3cccnc3)n[nH]2)c1 (stereo not drawn)	i	i	i	i
O=C(Cn1ccn2nc3c(c2c1=O)CCCCC3)Nc1ccccc1F	i	45µM	i	i
Cc1nn(-c2ccccc2)c2c1C(C(C)C)N(C1CN([S+](=O)([O-])c3cccc(C(F)(F)F)c3)C1)C2=O (stereo not drawn)	i	nt	nt	i
Cc1cc(Cn2cc3c4c(cccc42)[C@H](CC(C)C)N[C@H](C(=O)NCC2CC2)C3)no1	79µM	i	i	89µM
COCc1cn2c(=O)n(C)cc(-c3cccc(F)c3)c2n1	i	i	i	?
CN(Cc1ccc(-c2ccccc2)cc1)C(=O)Cc1ccccn1	63µM	?	?	?
COCCN1C(=O)CS(=O)(=O)C12CCN(C(=O)Cn1c(=O)oc3ccccc31)CC2	i	i	i	i
Cc1oc2c(c1C(=O)NCc1ccncc1)CN(Cc1cccc(F)c1)CC2	i	i	i	i
CCCc1nc(C(=O)N(C)CCCc2cnn(C)c2)cs1	i	i	i	i
SMILES	HEK cytotox	Luciferase inh	hNpr1 antagonist	3T3 cytotox
CC1CCC2(CC1)OCC(C(=O)NCc1ccccc1F)N2C(=O)c1ccccc1F (stereo not drawn)	79µM	i	i	i
CN(Cc1ccc(F)cc1)Cc1cccc2ccccc12	?	i	i	?
CN(C)CCNC(=O)c1nc2nc(-c3ccccc3)c(-c3cccnc3)cc2n1C	?	i	i	?
COCCNC(=O)C1COC2(CCN(C(=O)c3ccc(F)cc3)CC2)N1C(=O)c1ccc(F)cc1 (stereo not drawn)	i	i	i	i
Cc1cccc(OCC(=O)N2CCC(c3n[nH]c(=O)n3-c3ccccc3)CC2)c1	i	i	i	7.1µM
COCCN1C(=O)c2cccn2CC1CNC(=O)c1ccc(-n2c(C)ccc2C)cc1 (stereo not drawn)	25µM	nt	nt	?
CC1=C[C@@H](CN2CCC(C(N)=O)CC2)[C@H](C(C)C)C[C@H]1Cc1nnc(-c2ccc(C)cc2)o1	35µM	i	i	32µM
Cc1ccc(CN(C)Cc2ccc(-c3ccccc3)cc2)cc1	?	i	i	?
O=[S+]([O-])(c1cccnc1)N1CCNc2cnc(Nc3ccc(-n4ccnc4)cc3)nc2C1	i	i	i	?
Cc1ccc(NC(=O)Cn2ccn3nc4c(c3c2=O)CCCC4)cc1Cl	i	i	i	i
COc1cccc(CNC(=O)C2CCN(C(=O)c3nnn4c3COC(c3ccc(C)cc3)C4)CC2)c1 (stereo not drawn)	i	?	i	i
CC(C)c1ccccc1NC(=O)Cn1ccn2nc3c(c2c1=O)CCCCC3	40µM	i	i	?
c1ccc(-c2nc(-c3ccncc3)no2)c(OC2CCNC2)c1 (stereo not drawn)	?	i	i	?
COc1ccc(-n2nc(C)c([C@@H]3C=C[C@@H](NC(=S)NCC(C)C)C3)c2C)cc1	28µM	16µM	28µM	?
COCCNC(=O)[C@H]1C[C@H](Oc2ccccc2)CN1C(=O)c1ccc(F)cc1	i	i	i	i
Cc1ccc(NC(=O)Cn2nc3n(c2=O)CCCC3)c(C)c1	i	i	i	i
CN1C[C@@H](NC(=O)c2ccc(F)cc2)C[C@H]1c1nc(-c2ccc(Cl)cc2)no1	?	i	i	?
COc1cc(CNc2nc(-c3c(C)noc3C)cc3cc(C)oc23)cc(OC)c1	?	i	?	25.1µM
O=C(Cc1c[nH]c2ncc(-c3cccc(CO)c3)cc12)N1CCOCC1	?	i	i	?
Cc1ccccc1-c1cnc2[nH]cc(CC(=O)NCCN(C)C)c2c1	40µM	i	i	?
O=c1c2nc(OCc3ccccc3)ccc2ncn1Cc1ccccc1	?	i	i	?
COc1ccccc1Cn1c(=O)c(C(=O)N2CCN(C(=O)c3cccc(Cl)c3)CC2)nc2cccnc21	i	nt	nt	i
Cn1cc(-c2cnc3[nH]cc(CC(=O)NC4CCC4)c3c2)cn1	?	i	i	32µM
O=C(NCc1ccncc1)[C@@H]1C[C@@H](c2ccc(F)cc2)N(CCOc2ccccc2)C1	?	i	i	?
CC(=O)Nc1cccc(-c2nc(-c3c(C)noc3C)cc3cc(C)oc23)c1	79µM	i	i	40µM
O=c1[nH]nc2n1CCC(NS(=O)(=O)c1ccc(Cl)s1)CC2 (stereo not drawn)	i	i	i	i
COc1cccc(N2CCN(c3nc(C(=O)NCc4cccnc4)cs3)CC2)c1	32µM	?	11µM	?
COc1ccc(CC(=O)N2CCc3c(cnc(C)c3CNC(=O)c3ccc4c(c3)OCO4)C2)cc1	i	i	i	i
